{"source": "PubChem BioAssay AID1981", "about": "(Southern Research Specialized Biocontainment Screening …, 2009)", "note": "Hit rate of the full screen: of about 2,200 compounds, about 480 (22%) were called active. No rule for the calls is given here. Not all results are given here. Measured potencies and affinities stand elsewhere."}
{"assay": "S. Typhimurium GFP fluorescence modified counterscreen for PhoP regulon inhibitor project dose response (AID 1981)", "settings": "4 h; series mostly up to 150 µM"}
{"compound": "O=C(OCC1COc2ccccc2O1)c1ccccc1F", "note": "(configuration not stated)", "outcome": "inactive"}
{"compound": "CN(C)CCOC(=O)Cc1ccc(Cl)cc1", "outcome": "inactive"}
{"compound": "CC(=O)N(Cc1ccc(Cl)cc1)c1cnccn1", "outcome": "inactive"}
{"compound": "C/C(Nc1ccc(F)cc1)=C(/C#N)C(N)=O", "outcome": "inactive"}
{"compound": "Cc1ccc2c(c1)cc(CN(Cc1ccc3c(c1)OCO3)C(=O)c1cnccn1)c1nnnn12", "outcome": "inactive"}
{"compound": "Cc1nnc(NC(=O)CSc2ncnc3scc(-c4ccccc4)c23)s1", "outcome": "inactive"}
{"compound": "O=C(CSc1nnnn1-c1ccccc1)CC(=O)Nc1ccc(Cl)cc1", "outcome": "inactive"}
{"compound": "O=C(CSc1nnc2c(Cl)cc(Cl)cn12)NC1CCS(=O)(=O)C1", "note": "(configuration not stated)", "outcome": "inactive"}
{"compound": "COc1ccc(/C=C2\\CN(Cc3ccccc3)C/C(=C\\c3ccc(OC)cc3)C2=O)cc1", "outcome": "inactive"}
{"compound": "Cc1cccc(C)c1NC(=O)CSc1nnc(NC(=O)CN2CCOCC2)s1", "outcome": "inactive"}
{"compound": "Cc1cc(C(=O)N/N=C/C=C/c2ccc3c(c2)OCO3)n[nH]1", "outcome": "inactive"}
{"compound": "Cc1cc(C(=O)N/N=C/c2cccc([N+](=O)[O-])c2O)n[nH]1", "outcome": "inactive"}
{"compound": "O=C(N/N=C/c1cccn1-c1ccc([N+](=O)[O-])cc1)C(O)c1ccccc1", "note": "(configuration not stated)", "outcome": "inactive"}
{"compound": "CN(C)C(=O)c1cn(N(C)c2ncc(C(F)(F)F)cc2Cl)c(=O)c2ccccc12", "outcome": "inactive"}
{"compound": "Cc1ccc(-c2cc(-c3ccc(Cl)cc3)c(C#N)c(N)n2)o1", "outcome": "inactive"}
{"compound": "CC(=O)c1cccc(NC(=O)NCc2ccco2)c1", "outcome": "inactive"}
{"compound": "Nc1nc(-c2ccc(Br)cc2)cs1", "outcome": "inactive"}
{"compound": "COc1ccc(-c2cc(N3CCCC3)n3ncnc3n2)cc1", "outcome": "inactive"}
{"compound": "Cc1ccccc1NC(=S)N(CCCN1CCOCC1)Cc1ccccn1", "outcome": "inactive"}
{"compound": "CCn1c(Cc2c(C)[nH]c3ccccc23)n[nH]c1=S", "outcome": "inactive"}
{"compound": "O=c1[nH]c2ccccc2n1C1=CCCC1", "outcome": "inactive"}
{"compound": "Cc1cccc(C)c1NC(=O)CCCSc1nnc(-c2ccc(Cl)cc2)n1-c1ccccc1", "outcome": "inactive"}
{"compound": "COc1ccccc1-c1cc(C(=O)Nc2cc(C)nn2-c2ccccc2)no1", "outcome": "inactive"}
{"compound": "Cc1ccc(-n2nc(-c3ccc(N)cc3)cc2N)cc1", "outcome": "inactive"}
{"compound": "O=C(OCC(=O)c1ccccc1Cl)c1cnccn1", "outcome": "inactive"}
{"compound": "O=C(c1cc2ncc(Br)cn2n1)N1CCOCC1", "outcome": "inactive"}
{"compound": "Cc1[nH]c2ccccc2c1C(O)CN1CCN(c2cccc(C(F)(F)F)c2)CC1", "note": "(configuration not stated)", "outcome": "inactive"}
{"compound": "COc1cc(C2Nc3cccc4cccc(c34)N2)cc(OC)c1OC(C)=O", "outcome": "inactive"}
{"compound": "CC(=O)Oc1c2occc2cc2ccc(=O)oc12", "outcome": "inactive"}
{"compound": "O=C(NCCNS(=O)(=O)c1cccc(C(F)(F)F)c1)c1cc(OCC(F)(F)F)ccc1OCC(F)(F)F", "outcome": "inactive"}
{"compound": "O=c1c(Br)c(Br)cnn1-c1ccccc1", "outcome": "inactive"}
{"compound": "CCCOC(=O)C(C)n1cnc2sc(C)c(C)c2c1=O", "note": "(configuration not stated)", "outcome": "inactive"}
{"compound": "COc1ccc(C(=O)C(CO)Oc2ccccc2OC)cc1OC", "note": "(configuration not stated)", "outcome": "inactive"}
{"compound": "COc1ccccc1OCc1ccc(C(=O)N2CCN(C(=O)c3ccco3)CC2)cc1", "outcome": "inactive"}
{"compound": "COc1ccc(OCCSc2nnc3sc4ccccc4n23)cc1", "outcome": "inactive"}
{"compound": "S=C(Nc1ccccc1)Nc1nc2ccccc2n1CCOc1ccc(Cl)cc1", "outcome": "inactive"}
{"compound": "Cc1ccc(OCc2nc3ccccc3[nH]2)cc1", "outcome": "inactive"}
{"compound": "Clc1ccc(OCCn2cnc3ccccc32)cc1", "outcome": "inactive"}
{"compound": "COC(=O)Cn1c(C)nc2ccccc21", "outcome": "inactive"}
{"compound": "CCOC(=O)CCC(NC(=O)c1ccc(NCN2C(=O)CCC2=O)cc1)C(=O)OCC", "note": "(configuration not stated)", "outcome": "inactive"}
{"compound": "CC(=O)c1c(C)nc(-c2ccc(Cl)cc2)nc1N=CN(C)C", "outcome": "inactive"}
{"compound": "Cc1cccc(C=Nc2ccc3c(c2)oc2ccccc23)c1O", "outcome": "inactive"}
{"compound": "CCc1cccc2c(C#N)cn(CC(=O)NCCOC)c12", "outcome": "inactive"}
{"compound": "C/C(=N\\n1nnnc1Nc1ccccc1)c1ccc(N)cc1", "outcome": "inactive"}
{"compound": "Cc1ccc2c(c1)C(c1ccccc1)NCC(=O)N2", "note": "(configuration not stated)", "outcome": "inactive"}
{"compound": "Cc1cc(C)nc(NC(=O)Cc2cccs2)n1", "outcome": "inactive"}
{"compound": "Cc1cccc(OCC(=O)NNc2c3ccccc3nc3ccccc23)c1", "outcome": "inactive"}
{"compound": "COc1ccc(/C=C/C(=O)O)cc1COc1cccc(C)c1", "outcome": "inactive"}
{"compound": "C=CCN=C(NC#N)SCc1ccccc1Cl", "outcome": "inactive"}
{"compound": "Cc1cc(C)c(NC(=O)COc2ccccc2C(=O)Nc2ccc3c(c2)oc2ccccc23)c(C)c1", "outcome": "inactive"}
{"compound": "O=C1Nc2ccccc2/C1=C/c1cnc[nH]1", "outcome": "inactive"}
{"compound": "Cc1ccccc1OCCCCCn1ccnc1", "outcome": "inactive"}
{"compound": "Cc1nn(-c2ccccc2)c2sc(-c3n[nH]c(=S)o3)cc12", "outcome": "inactive"}
{"compound": "COc1ccc(OC)c(S(=O)(=O)N2c3cc(F)ccc3CCC2C)c1", "note": "(configuration not stated)", "outcome": "inactive"}
{"compound": "Cc1cccc(Sc2c([N+](=O)[O-])ncn2C)c1", "outcome": "inactive"}
{"compound": "Clc1ccc(OCCn2ccnc2)c2ccccc12", "outcome": "inactive"}
{"compound": "Cc1ccc(C(=O)COC(=O)CNS(=O)(=O)c2ccccc2)cc1[N+](=O)[O-]", "outcome": "inactive"}
{"compound": "O=C1/C(=C/c2ccccc2)NC(=S)N1C(c1ccccc1)c1ccccc1", "outcome": "inactive"}
{"compound": "Cc1cc(C(=O)NNC(=S)NC(=O)/C=C/c2ccccc2Cl)n[nH]1", "outcome": "inactive"}
{"compound": "CN(c1ccccc1)S(=O)(=O)c1cc(C(=O)Nc2nc3ccccc3[nH]2)ccc1Cl", "outcome": "inactive"}
{"compound": "COC(=O)CSc1nnc(-c2ccco2)n1Cc1ccco1", "outcome": "inactive"}
{"compound": "Cc1ccccc1Cn1c(=N)n(CC(=O)c2ccco2)c2ccccc21", "outcome": "inactive"}
{"compound": "NC(=O)c1oc2ccccc2c1NC(=O)CN1CCCCC1", "outcome": "inactive"}
{"compound": "O=C(CN1CCCCC1)Nc1cccc(Br)c1", "outcome": "inactive"}
{"compound": "O=C(CSc1nnc2n(C3CCCCC3)c(=O)c3ccccc3n12)OC1CCCCC1", "outcome": "inactive"}
{"compound": "OC(COc1ccc2ccccc2c1Br)Cn1ccnc1", "note": "(configuration not stated)", "outcome": "inactive"}
{"compound": "COc1cc(C)ccc1OCCCOc1ccccc1Br", "outcome": "inactive"}
{"compound": "COc1cccc(NC(=O)Cn2c(=O)n(CCCC(=O)NCc3ccco3)c(=O)c3ccccc32)c1", "outcome": "inactive"}
{"compound": "Cc1ccc(N(CC(=O)N/N=C/c2ccco2)S(=O)(=O)c2ccccc2)cc1", "outcome": "inactive"}
{"compound": "CCCc1ccc(C(=O)CCC(=O)O)cc1", "outcome": "inactive"}
{"compound": "COc1cccc(C=NCCNC(=O)c2nonc2N)c1O", "outcome": "inactive"}
{"compound": "Nc1nonc1C(=O)NCCN=Cc1cc(Cc2ccccc2)cc(Br)c1O", "outcome": "inactive"}
{"compound": "Nc1nonc1-n1nnc(C(=O)N/N=C/c2ccc(Br)cc2)c1CSC1=NCCS1", "outcome": "inactive"}
{"compound": "CC(C)n1cc(C(=O)N2CCCC(N3CCN(c4ccc(F)cc4)CC3)C2)cn1", "note": "(configuration not stated)", "outcome": "inactive"}
{"compound": "O=C(CSc1nc2ccccc2o1)Nc1ccc(N2CCOCC2)c(Cl)c1", "outcome": "inactive"}
{"compound": "O=C(c1ccccc1)N1CCSC1=S", "outcome": "inactive"}
{"compound": "CC1(C)CC(=O)C(/C=N/c2ncccc2C(=O)O)=C(O)C1", "outcome": "inactive"}
{"compound": "CCCCCn1c(N)c(C(=O)NCc2cccs2)c2nc3ccccc3nc21", "outcome": "inactive"}
{"compound": "O=C(c1ccc2nc(N3CCOCC3)sc2c1)N1CCC(Cc2ccccc2)CC1", "outcome": "inactive"}
{"compound": "COc1ccc(-c2nnn(CC(=O)N(Cc3ccco3)C(C(=O)NCC3CCCO3)c3ccco3)n2)cc1", "note": "(configuration not stated)", "outcome": "inactive"}
{"compound": "C#CC(=O)N(c1cc(OC)ccc1OC)C(C(=O)NC1CCCC1)c1cccs1", "note": "(configuration not stated)", "outcome": "inactive"}
{"compound": "CCC(C)NC(=O)c1ccccc1NC(=O)C(C)N(c1ccccc1)S(C)(=O)=O", "note": "(configuration not stated)", "outcome": "inactive"}
{"compound": "Nc1nc(-c2ccc3c(c2)OCCO3)cs1", "outcome": "inactive"}
{"compound": "CN(C)c1ccc(Nc2nc(-c3cccnc3)cs2)cc1", "outcome": "inactive"}
{"compound": "CCn1c2ccccc2c2cc(N)ccc21", "outcome": "inactive"}
{"compound": "CCc1cccc(NC(=O)Nc2cccs2)c1", "outcome": "inactive"}
{"compound": "COc1ccc(N=c2cc(-c3ccc(OC)cc3)oc3ccccc23)cc1", "outcome": "inactive"}
{"compound": "CCCNC(=O)CSc1nnc(C)s1", "outcome": "inactive"}
{"compound": "Cn1ccnc1C(O)c1ccc(OCc2ccccc2)cc1", "note": "(configuration not stated)", "outcome": "inactive"}
{"compound": "CSc1nnc2c3c4c(sc3nc(-n3nc(C)cc3C)n12)COC(C)(C)C4", "outcome": "inactive"}
{"compound": "COc1ccc(NC(=O)c2ccc(OC)cc2)cc1", "outcome": "inactive"}
{"compound": "FC(F)(F)C1=CC(c2ccc(Br)cc2)=NCCN1", "outcome": "inactive"}
{"compound": "N=c1scc(-c2ccccc2)n1/N=C/c1ccco1", "outcome": "inactive"}
{"compound": "COc1ccc(-c2nnc(SCCC(=O)O)n2-c2ccccc2)cc1", "outcome": "inactive"}
{"compound": "O=C(NCCNc1ccc([N+](=O)[O-])cc1C(F)(F)F)c1cccc(F)c1", "outcome": "inactive"}
{"compound": "Oc1ccc(Br)cc1-c1nc2cnccn2c1NC1CCCCC1", "outcome": "inactive"}
{"compound": "O=C1CCCc2nc(N3CCN(Cc4ccccc4)CC3)ncc21", "outcome": "inactive"}
{"compound": "COc1ccccc1CC1(C)NC(=O)N(CC(=O)N2CC(C)OC(C)C2)C1=O", "note": "(configuration not stated)", "outcome": "inactive"}
{"compound": "Cc1ccccc1OCCSCc1nc2ccccc2[nH]1", "outcome": "inactive"}
{"compound": "O=C(Nc1ccc(S(=O)(=O)Nc2nccs2)cc1)c1cc(-c2ccccc2)nc2ccccc12", "outcome": "inactive"}
{"compound": "Cc1ccc(C(=O)c2ccccc2C(=O)O)c(O)c1", "outcome": "inactive"}
{"compound": "CC(CN1CCOCC1)C(=O)c1ccccc1", "note": "(configuration not stated)", "outcome": "inactive"}
{"compound": "Cc1cc(C(=O)NCc2cccs2)cs1", "outcome": "inactive"}
{"compound": "CCCc1cc(N2CCN(c3ccccn3)CC2)n2nc(C)c(-c3ccccc3)c2n1", "outcome": "inactive"}
{"compound": "COc1ccc(CNc2nc3c(c(=O)[nH]c(=O)n3C)n2CCCc2ccccc2)cc1", "outcome": "inactive"}
{"compound": "COc1nc(-c2ccccc2)ccc1-c1noc(C)n1", "outcome": "inactive"}
{"compound": "NCCCCCc1nnc(SCc2ccc(Cl)cc2Cl)o1", "outcome": "inactive"}
{"compound": "Cc1ccc([N+](=O)[O-])cc1-c1ccc(/C=C(\\C#N)c2[nH]nc(N)c2C#N)o1", "outcome": "inactive"}
{"compound": "CNC(=O)CN(c1ccc(F)cc1)S(=O)(=O)c1cc(C)ccc1OC", "outcome": "inactive"}
{"compound": "CCN1C(=O)N/C(=C/c2ccc(Sc3ccc(C)cc3)o2)C1=O", "outcome": "inactive"}
{"compound": "O=C(CCCCCNc1nc(=S)[nH]c2ccccc12)NCCc1c[nH]c2ccccc12", "outcome": "inactive"}
{"compound": "Cc1ccc2nc(NNC(=O)c3ccc(S(=O)(=O)N4CCc5ccccc5C4)cc3)sc2c1", "outcome": "inactive"}
{"compound": "C=CCNCC#CCOc1ccc(OC)cc1", "outcome": "inactive"}
{"compound": "Cn1cccc1C(=O)OCc1csc(-c2ccccc2)n1", "outcome": "inactive"}
{"compound": "Cc1ccc(S(=O)(=O)NCc2ccc(C(=O)N3CCN(c4ccccn4)CC3)cc2)cc1", "outcome": "inactive"}
{"compound": "O=C(CCCN1Cc2ccccc2C1)c1ccc(F)cc1", "outcome": "inactive"}
{"compound": "CCOC(=O)N1CCC(NC(=O)CCC(=O)c2ccccc2)CC1", "outcome": "inactive"}
